Screening data as filed in PubChem.
Menin MLL FP FL: qHTS Assay for Inhibitors Targeting the Menin-MLL Interaction in MLL Related Leukemias: Competition With Fluorescein Labeled MLL-derived Peptide. Fluorescence polarization, fluorescein-MLL peptide displacement from menin. FP activity change, % at 61.4 µM. AID 1766, 2009. 290,000 tested, under 10 active; active = well fitted curve in the direction sought with a large enough effect in the polarisation, not every such curve was filed as active; inconclusive = small, poorly fitted or top-dose-only effect, or effect the other way, or a change in a side signal; inactive = no such curve, though single readings can be large or run the other way; the % refers to the polarisation; note: % of control where 0% means no effect
Menin MLL FP TR: qHTS Assay for Inhibitors Targeting the Menin-MLL Interaction in MLL Related Leukemias: Competition With Texas Red Labeled MLL-derived Mutant Peptide; O00255; Menin + Texas Red MLL mutant peptide, fluorescence polarization; Potency, µM (top dose mostly 61.6 µM), inactives show at the highest dose FP activity change, negative = inhibition, actives largely listed as inhibitors; AID 1768, 2009; 0.23% of 270,000 active; active = well fitted inhibition curve with a large enough effect in the polarisation, with a control signal flat, not every such curve was filed as active; inconclusive = small, poorly fitted or top-dose-only effect, or effect the other way, or a change in a side signal; inactive = no such curve, though single readings can be large or run the other way; the % refers to the polarisation; note: potency is the fitted concentration of half-maximal effect; % of control where 0% means no effect
Target sequence (O00255 whole entry, looked up): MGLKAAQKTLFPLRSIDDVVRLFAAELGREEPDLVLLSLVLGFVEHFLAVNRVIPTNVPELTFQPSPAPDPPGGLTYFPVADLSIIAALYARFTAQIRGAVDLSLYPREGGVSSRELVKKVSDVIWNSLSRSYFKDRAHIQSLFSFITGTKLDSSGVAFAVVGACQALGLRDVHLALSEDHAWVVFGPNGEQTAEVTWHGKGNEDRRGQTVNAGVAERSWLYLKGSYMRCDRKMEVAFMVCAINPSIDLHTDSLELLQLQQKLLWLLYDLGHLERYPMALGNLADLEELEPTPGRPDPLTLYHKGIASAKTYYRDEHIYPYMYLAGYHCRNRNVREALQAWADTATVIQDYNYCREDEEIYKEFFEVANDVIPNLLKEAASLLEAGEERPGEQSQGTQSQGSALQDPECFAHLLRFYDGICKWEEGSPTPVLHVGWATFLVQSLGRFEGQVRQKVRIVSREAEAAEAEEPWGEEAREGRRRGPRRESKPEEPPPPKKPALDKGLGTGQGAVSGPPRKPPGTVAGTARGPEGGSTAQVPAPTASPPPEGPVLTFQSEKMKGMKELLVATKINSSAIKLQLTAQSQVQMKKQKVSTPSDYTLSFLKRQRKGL
aGlu spleen mod: qHTS Assay for Inhibitors and Activators of Human alpha-Glucosidase From Spleen Homogenate | Potency, µM (doses to about 79.9 µM), for the others: at the top dose activity change, negative = inhibition, most hits filed as inhibitors | human spleen homogenate, 4-MU-alpha-glucoside fluorescence | 0.006% of 240,000 active | AID 2112, 2009;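 note: potency is the fitted concentration of half-maximal effect; 0% = enzyme with vehicle and -100% = no enzyme basal signal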
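Compounds were titrated against alpha-glucosidase in spleen homogenate at pH 5.0, with 1 mM 4-methylumbelliferyl substrate for 40 min at 37 C. Reactions were quenched with pH 10 NaOH/glycine and fluorescence measured.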
GAA inhib: qHTS Assay for Inhibitors of Human alpha-Glucosidase as a Potential Chaperone Treatment of Pompe Disease; AID 1466, 2008; 0.005% of 200,000 active; Potency, µM (top dose mostly 76.9 µM), for the others: at the highest dose activity change, negative = inhibition, most hits filed as inhibitors; purified human GAA, 4-MU-alpha-glucoside fluorescence;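 note: potency is the fitted concentration of half-maximal effect; plate controls were uninhibited enzyme wells for no effect and no-enzyme background for full effect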
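Fluorogenic assay: 4 nM human alpha-glucosidase with 400 uM 4-methylumbelliferyl-alpha-D-pyranoside in 50 mM citrate/phosphate, 0.005% Tween-20, pH 5.0, 20 min at room temperature. Compounds tested up to 77 uM; AC50 from Hill fits.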
GAA glycogen mod: qHTS Assay for Inhibitors and Activators of Human alpha-Glucosidase Cleavage of Glycogen; 0.38% of 300,000 active; Lysosomal alpha-glucosidase (Homo sapiens), P10253; AID 2100, 2009; recombinant GAA, glycogen substrate, Amplex Red glucose oxidase fluorescence; Potency, µM (series often up to 76.4 µM), for the others: top-dose activity change, negative = inhibition, hits mostly inhibitors;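 note: potency is the fitted concentration of half-maximal effect; 0% = full enzyme reaction and -100% = no-enzyme basal signal; the screen sought inhibitors and activators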
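Recombinant human alpha-glucosidase (4 nM final) hydrolysed bovine liver glycogen (30 ug) for 40 min at 37 C in pH 5.0 citrate/phosphate with 0.01% Tween-20. Released glucose detected by glucose oxidase/Amplex Red, Ex 573/Em 610 nm. Compounds up to 77 uM; AC50 from Hill fits.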
MLL CXXC-DNA inh: qHTS Fluorescence Polarization Assay for Inhibitors of MLL CXXC domain - DNA interaction. MLL-CXXC / FITC-HOXA9 DNA fluorescence polarization. Histone-lysine N-methyltransferase 2A (Homo sapiens), Q03164. 0.037% of 290,000 active. Potency, µM (highest dose often 115 µM), for inactives: top-dose activity change, negative = inhibition, hits mostly inhibitors; active = well fitted inhibition curve with a large enough effect in the polarisation, with a control signal flat, not every such curve was filed as active; inconclusive = small, poorly fitted or top-dose-only effect, or effect the other way, or a change in a side signal; inactive = no such curve, though single readings can be large or run the other way; the % refers to the polarisation; note: potency is the fitted concentration of half-maximal effect
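Purified MLL-CXXC (added from a 7 uM solution) was preincubated 5 min at ambient with pinned compounds in 50 mM Tris-HCl pH 7.5, 50 mM NaCl, 1 mM DTT, 0.05% BSA. Fluorescein-labeled HOX-A9 DNA (50 nM solution) followed, 30 min, then polarization read.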
* marks the source's active call; other numbers are inactive results; [ ] = dose if it differs, or a comment. Rows were chosen to be rich in hits. Some 0.45% of all compounds tested hit in one or more screens of this group. Unless noted, calls come from the whole dose curve; as a rule, active = well fitted curve in the direction sought with a large enough effect; inconclusive = small, poorly fitted or top-dose-only effect, or another doubt; inactive = no such curve, though single readings can be large; an effect the other way counts as inactive or inconclusive.

How did CC1CCCC(NC(=O)c2ccncc2)C1C (stereo not given) do in these assays?
Menin MLL FP FL: 0; Menin MLL FP TR: 0%; GAA glycogen mod: 13%[76.3 µM]; MLL CXXC-DNA inh: 1%

What do the screens show for `CN=c1scc(C)n1/N=C/c1ccc(O)c(O)c1O`?
Menin MLL FP FL: 3; Menin MLL FP TR: inconclusive; aGlu spleen mod: -14%; GAA inhib: -14%; GAA glycogen mod: 11µM*; MLL CXXC-DNA inh: -16%

How did COc1cc(/C=N/NC(=O)NC2CCCCC2)cc(OC)c1O do in these assays?
Menin MLL FP FL: 3; aGlu spleen mod: -1%; GAA glycogen mod: -9%; MLL CXXC-DNA inh: -1%

How did CCc1ccc(C(=O)c2cn(Cc3ccc(F)cc3)c3cc(OC)c(OC)cc3c2=O)cc1 do in these assays?
GAA glycogen mod: -12%[76.3 µM]

How did CC1(C)CC(=O)c2c(oc3cc(O)c(O)cc23)C1 do in these assays?
Menin MLL FP FL: 7; Menin MLL FP TR: inconclusive; aGlu spleen mod: -6%; GAA inhib: -5%; GAA glycogen mod: 7.9µM*; MLL CXXC-DNA inh: -5%

Results for Cc1csc(NC(=O)CSc2nnc(NC(=O)COc3ccc(Cl)cc3)s2)n1 ?
Menin MLL FP FL: 18; Menin MLL FP TR: 25µM*; aGlu spleen mod: 0%; GAA inhib: -3%; GAA glycogen mod: 4%; MLL CXXC-DNA inh: 13%

What do the screens show for `Cc1ccccc1Nc1c(-c2ccc(N3CCOCC3)cc2)nc2ncccn12`?
Menin MLL FP FL: 2; Menin MLL FP TR: -4%; aGlu spleen mod: 6%; GAA inhib: -1%; GAA glycogen mod: inconclusive; MLL CXXC-DNA inh: 2%

Results for Nc1nc(-c2cccs2)c(NC(=O)c2ccccc2)s1 ?
Menin MLL FP FL: 0; Menin MLL FP TR: -4%; aGlu spleen mod: 9%; GAA inhib: -5%; GAA glycogen mod: 20µM*; MLL CXXC-DNA inh: -10%

What do the screens show for `CC(C)c1ccc(S(=O)(=O)Nc2ccc(N3CCOCC3)cc2)cc1`?
Menin MLL FP FL: 2; Menin MLL FP TR: 11%; MLL CXXC-DNA inh: -9%

Results for COc1cc(CNc2ccc(N3CCCC3)cc2)cc(Cl)c1OC ?
Menin MLL FP FL: -1; Menin MLL FP TR: 28µM*; aGlu spleen mod: -1%; GAA inhib: inconclusive; GAA glycogen mod: inconclusive; MLL CXXC-DNA inh: 38%

Results for CC(/C=N/n1c(-c2cc(C)[nH]n2)n[nH]c1=S)=C\c1ccccc1 ?
Menin MLL FP FL: 4; Menin MLL FP TR: 7%; aGlu spleen mod: 2%; GAA inhib: inconclusive; GAA glycogen mod: -7%; MLL CXXC-DNA inh: -1%

What do the screens show for `C=CC[n+]1c(-c2ccc(OC)c(OC)c2)csc1NNC(=O)Nc1ccccc1`?
Menin MLL FP FL: 12; Menin MLL FP TR: 2%; aGlu spleen mod: 5%; GAA inhib: -4%; GAA glycogen mod: 32µM*; MLL CXXC-DNA inh: -6%

What do the screens show for `CCN(CC)C(=O)c1sc2nc(-c3cccs3)cc(-c3ccc(Cl)cc3)c2c1N`?
Menin MLL FP FL: 14; Menin MLL FP TR: inconclusive; aGlu spleen mod: 2%; GAA inhib: -3%; GAA glycogen mod: -5%; MLL CXXC-DNA inh: inconclusive

What do the screens show for `Oc1nc(Nc2ccc(F)cc2)sc1/C=C1\C=Nc2ccccc21`?
Menin MLL FP FL: 25; aGlu spleen mod: -2%; GAA glycogen mod: 4%; MLL CXXC-DNA inh: 24%

Results for CCn1c(CNC(=O)c2ccccc2Br)nnc1SCC(=O)Nc1nncs1 ?
Menin MLL FP FL: 1; Menin MLL FP TR: -22%; MLL CXXC-DNA inh: inconclusive

How did O=c1[nH]c2cc(Cl)c(O)cc2o1 do in these assays?
Menin MLL FP FL: 2; Menin MLL FP TR: 14%; aGlu spleen mod: 1%

What do the screens show for `Cc1c(Nc2nc(-c3ccc(Cl)cc3)cs2)c(=O)n(-c2ccccc2)n1C`?
Menin MLL FP FL: 0; Menin MLL FP TR: 6%; aGlu spleen mod: 3%; GAA inhib: inconclusive; GAA glycogen mod: inconclusive; MLL CXXC-DNA inh: 9%

What do the screens show for `CCOC(=O)CNc1c(-c2ccc(O)cc2)nc2ccccn12`?
Menin MLL FP FL: 0; Menin MLL FP TR: 2%; aGlu spleen mod: 4%; GAA inhib: 0%; GAA glycogen mod: 35µM*; MLL CXXC-DNA inh: 3%

What do the screens show for `COc1ccc2c(/C=N/NS(=O)(=O)c3ccc(C)cc3)c[nH]c2c1`?
Menin MLL FP FL: 2; aGlu spleen mod: 3%; GAA glycogen mod: 8.9µM*; MLL CXXC-DNA inh: -7%

Results for CO ?
Menin MLL FP FL: -1; Menin MLL FP TR: 8%; aGlu spleen mod: 6%; MLL CXXC-DNA inh: 7%

What do the screens show for `Cc1ccc(CNC(=O)CCCCCn2c(=O)c3sccc3n(CC(=O)N3CCCCC3C)c2=O)cc1` (stereo not given)?
GAA glycogen mod: -4%[76.3 µM]

Results for COCCCNC(=O)/C(C#N)=C/c1c(N2CCN(c3ccc(OC)cc3)CC2)nc2c(C)cccn2c1=O ?
Menin MLL FP FL: -29; Menin MLL FP TR: 28µM*; GAA glycogen mod: -6%; MLL CXXC-DNA inh: 2%

How did N#CC1=C(N)C2=C(N3CCCCC3)CCCC2C1(C#N)C#N (stereo not given) do in these assays?
Menin MLL FP FL: inconclusive; Menin MLL FP TR: 0%; aGlu spleen mod: 1%; GAA inhib: -3%; GAA glycogen mod: 22µM*; MLL CXXC-DNA inh: -1%

What do the screens show for `CCOC(=O)Nc1ccc2c(c1)Nc1ccccc1S2`?
Menin MLL FP FL: 1; Menin MLL FP TR: inconclusive; aGlu spleen mod: 2%; GAA inhib: -10%; GAA glycogen mod: 14µM*; MLL CXXC-DNA inh: -5%

What do the screens show for `COC(=O)c1[nH]c2ccc(Cl)cc2c1NC(=O)Oc1ccccc1`?
Menin MLL FP FL: 3; Menin MLL FP TR: inconclusive; aGlu spleen mod: 0%; GAA inhib: 9%; GAA glycogen mod: 25µM*; MLL CXXC-DNA inh: 0%

How did COc1cc(O)ccc1-c1nc2cc(C)ccn2c1Nc1ccccc1C do in these assays?
GAA glycogen mod: 13µM*

How did COCCCNC(=S)N/N=C/c1ccc(OC)cc1 do in these assays?
Menin MLL FP FL: -2; aGlu spleen mod: 7%; GAA inhib: 5%; GAA glycogen mod: -26%; MLL CXXC-DNA inh: -12%

What do the screens show for `Fc1ccc(NC(=S)Nc2ccc(Br)cc2)cc1`?
Menin MLL FP FL: 4; Menin MLL FP TR: inconclusive; aGlu spleen mod: -2%; GAA inhib: -3%; GAA glycogen mod: -16%; MLL CXXC-DNA inh: 3%
